{
  "source": "PubChem BioAssay (NCATS)",
  "note": "Inconclusive results are not listed. The source made the active and inactive calls. Calls come from the whole dose curve; as a rule, active = well fitted curve in the direction sought with a large enough effect; inconclusive = small, poorly fitted or top-dose-only effect, or another doubt; inactive = no such curve, though single readings can be large; an effect the other way counts as inactive or inconclusive. Positions of bridges follow the written chain, without caps; N, C: chain ends. Non-standard residues stand in square brackets, D forms with d. Residues, ends and D or L forms follow the SMILES beside them. ξ: configuration not given here. *: point of attachment. Octanoyl(6-Me) = CCC(C)CCCCC(=O)*; ξThr(3R) = C[C@@H](O)C(N)C(=O)O; dDab = NCC[C@@H](N)C(=O)O; Dab = NCC[C@H](N)C(=O)O",
  "data": [
    {"biological_target": "Glutathione peroxidase 1 (Homo sapiens) (UniProt P07203)", "sequence (P07203 whole entry, looked up)": "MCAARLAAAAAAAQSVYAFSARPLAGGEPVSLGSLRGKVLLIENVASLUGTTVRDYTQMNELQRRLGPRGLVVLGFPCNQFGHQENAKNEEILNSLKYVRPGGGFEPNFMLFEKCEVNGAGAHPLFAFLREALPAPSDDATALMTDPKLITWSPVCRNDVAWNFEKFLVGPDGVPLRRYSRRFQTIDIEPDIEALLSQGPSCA", "test": "Primary qHTS Assay for Inhibitors of Recombinant Selenoprotein Glutathione Peroxidase 1 (GPX1) (AID 1845191); note: nearly all actives have a fitted effect of over 65% in size; for activity, negative = inhibition: % is set by controls: 0 for no effect and ±100 for the full control effect", "settings": "recombinant GPX1, GR-coupled NADPH fluorescence, 15 min; series mostly up to 48.8 µM; activity, negative = inhibition: at the top concentration", "how_it_was_run": "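10 nM GPX1 + cpd, 30 min RT; start w/ 1 mM GSH, 0.5 mM cumene hydroperoxide, 0.5 mM NADPH, 100 nM GR, 0.01% BSA; buffer 50 mM Tris-HCl pH 7.5, 2 mM EDTA, 150 mM NaCl; Fl 340/450, 0 & 15 min.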", "values": [
      {"smiles": "O=c1c(O)c(-c2ccc(O)c(O)c2)oc2cc(O)ccc12", "outcome": "inactive"},
      {"smiles": "Nc1nc(N)c2nc(-c3cccc(O)c3)c(-c3cccc(O)c3)nc2n1", "outcome": "inactive"},
      {"smiles": "O=S(=O)(O)CCSSCCS(=O)(=O)O", "outcome": "inactive"},
      {"smiles": "Cc1noc(-c2ccc(CSCCC(=O)O)cc2)c1NC(=O)OC(C)c1ccccc1Cl", "note": "(stereo unspecified)", "outcome": "inactive"},
      {"smiles": "O=C(Nc1nnc(-c2ccco2)o1)c1cc(-c2ccccc2)nc2ccccc12", "activity, negative = inhibition": "1.72% (inactive)"},
      {"smiles": "CC(C)Oc1ccc(C(=O)N[C@H](CNC(=O)CN(C)C)Cc2ccc(-c3cn4cccc([C@H](C)O)c4n3)cc2)cc1Cl", "Potency": "inactive"},
      {"smiles": "CNC(=O)Nc1ccc(-c2nc(N3CC4CCC(C3)O4)c3cnn(C4CCC5(CC4)OCCO5)c3n2)cc1", "outcome": "inactive"},
      {"smiles": "C#CCC(Cc1cnc2nc(N)nc(N)c2n1)c1ccc(C(=O)N[C@@H](CCC(=O)O)C(=O)O)cc1", "note": "(stereo partly specified)", "activity, negative = inhibition": "1.53% (inactive)"},
      {"smiles": "CCCCCCCCCCCCc1ccc(S(=O)(=O)Nc2nncs2)cc1", "outcome": "inactive"},
      {"smiles": "C[C@](Cc1c[nH]c2ccccc12)(NC(=O)OC1C2CC3CC(C2)CC1C3)C(=O)NC[C@H](NC(=O)CCC(=O)O)c1ccccc1", "note": "(stereo partly specified)", "outcome": "inactive"},
      {"smiles": "C[C@H]1COc2c(N3CCN(C)CC3)c(F)cc3c(=O)c(C(=O)O)cn1c23", "outcome": "inactive"},
      {"smiles": "NC1=N[C@H]2[C@H](CS[C@H]2CCCCC(=O)O)N1", "outcome": "inactive [at 27.7 µM]"}
    ]},
    {"biological_target": "Phospholipid hydroperoxide glutathione peroxidase GPX4 (Homo sapiens) (UniProt P36969)", "sequence (P36969 whole entry, looked up)": "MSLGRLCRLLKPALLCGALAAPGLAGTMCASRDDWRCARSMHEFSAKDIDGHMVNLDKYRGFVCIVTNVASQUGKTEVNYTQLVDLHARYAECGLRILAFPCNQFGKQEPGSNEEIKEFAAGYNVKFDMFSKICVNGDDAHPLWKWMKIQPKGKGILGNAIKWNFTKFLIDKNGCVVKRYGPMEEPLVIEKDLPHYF", "test": "Primary qHTS Assay for Inhibitors of Recombinant Selenoprotein Glutathione Peroxidase 4 (GPX4) (AID 1845192); note: nearly all actives have a fitted effect of over 65% in size; note: potency is the fitted concentration of half-maximal effect; for activity change, negative = inhibition: % is set by controls: 0 for no effect and ±100 for the full control effect", "settings": "recombinant GPX4, GR-coupled NADPH fluorescence, 15 min; series mostly up to 50 µM; activity change, negative = inhibition: at the top concentration", "how_it_was_run": "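NADPH consumption, followed by fluorescence at 340/450 nm between 0 and 15 min, reports GPX4 activity via coupled glutathione reductase (100 nM). Enzyme 200 nM was pre-exposed to compound 30 min; 0.5 mM cumene hydroperoxide and 1 mM GSH served as substrates.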", "values": [
      {"smiles": "O=C(Nc1cccc(Nc2ncc(Br)c(NCCc3cnc[nH]3)n2)c1)N1CCCC1", "outcome": "inactive"},
      {"smiles": "COc1cc(C(=O)NC2CCN(C)CC2)ccc1Nc1ncc2c(n1)N(C1CCCC1)CCC(=O)N2C(C)C", "activity change, negative = inhibition": "3.13% (inactive)"},
      {"smiles": "COc1cc(C(C)C)c(Oc2cnc(NC(CO)CO)nc2N)cc1I", "activity change, negative = inhibition": "-10.2% (inactive)"},
      {"smiles": "CCC[C@H]1C[C@H](C(=O)N[C@@H]([C@@H]2O[C@@H](SC)[C@@H](O)[C@@H](O)[C@@H]2O)[C@H](C)Cl)N(C)C1", "activity change, negative = inhibition": "-3.55% (inactive)"},
      {"smiles": "C[C@H](O)[C@@H]1C(=O)N2C(C(=O)O)=C(S[C@@H]3CN[C@H](CNS(N)(=O)=O)C3)[C@@H](C)[C@@H]12", "activity change, negative = inhibition": "-16.4% (inactive)"},
      {"smiles": "CC(C)n1cnc2c(NCCc3ccc(O)cc3)nc(-c3csc4ccccc34)nc21", "activity change, negative = inhibition": "-19.9% (inactive)"},
      {"smiles": "Cc1ccc2nc(NCCN)c3ncc(C)n3c2c1", "Potency": "22.7 µM (active)"},
      {"smiles": "CCC(C)CCCCC(=O)N[C@@H](CCN)C(=O)NC(C(=O)N[C@H](CCN)C(=O)N[C@@H]1CCNC(=O)C([C@@H](C)O)NC(=O)[C@@H](CCN)NC(=O)[C@@H](CCN)NC(=O)[C@@H](CC(C)C)NC(=O)[C@H](Cc2ccccc2)NC(=O)[C@H](CCN)NC1=O)[C@@H](C)O", "note": "(stereo partly drawn) ({Octanoyl(6-Me)}-[Dab][ξThr(3R)][dDab][dDab][Dab]F[dL][dDab][dDab][ξThr(3R)]; lactam 4-C)", "outcome": "inactive"}
    ]},
    {"biological_target": "Luciferin 4-monooxygenase (Photinus pyralis) (UniProt P08659)", "test": "Primary firefly luciferase (FLuc) qHTS assay for identification of artifact compounds. (AID 1845220); note: nearly all actives have a fitted effect of over 60% in size;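 for activity change, negative = inhibition: plate controls were DMSO vehicle for no effect and no enzyme for full effect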", "settings": "purified firefly luciferase, luminescence, 5 min; series mostly up to 54.1 µM; activity change, negative = inhibition: at the top concentration", "how_it_was_run": "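Cell-free, 1536-well qHTS. Buffer pH 7.6 with 0.01% Tween-20 and 0.05% BSA; 10 uM D-luciferin, 10 uM ATP; 10 nM P. pyralis luciferase; luminescence after 5 min.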", "values": [
      {"smiles": "COc1ccc(S(=O)(=O)Nc2cccnc2Nc2ccc(O)cc2)cc1", "outcome": "inactive"},
      {"smiles": "CCC[C@H]1C[C@H](C(=O)N[C@@H]([C@@H]2O[C@@H](SC)[C@@H](O)[C@@H](O)[C@@H]2O)[C@H](C)Cl)N(C)C1", "activity change, negative = inhibition": "-5.42% (inactive)"},
      {"smiles": "CC(C)(N)c1ccc(-c2nc3ccccc3nc2-c2ccccc2)cc1", "activity change, negative = inhibition": "2.86% (inactive)"},
      {"smiles": "C[C@H](O)[C@@H]1C(=O)N2C(C(=O)O)=C(S[C@@H]3CN[C@H](CNS(N)(=O)=O)C3)[C@@H](C)[C@@H]12", "outcome": "inactive"},
      {"smiles": "CC(C)n1cnc2c(NCCc3ccc(O)cc3)nc(-c3csc4ccccc34)nc21", "activity change, negative = inhibition": "-6.14% (inactive)"},
      {"smiles": "CC(C)c1cc(C(C)C)c(CC(=O)NS(=O)(=O)Oc2c(C(C)C)cccc2C(C)C)c(C(C)C)c1", "activity change, negative = inhibition": "-1.78% (inactive)"}
    ]},
    {"system": "not listed separately", "test": "Primary fluorescence-based thiol-reactive (MSTI) qHTS assay for identification of artifact compounds. (AID 1845221); note: nearly all actives have a fitted effect of over 65% in size; note: potency is the fitted concentration of half-maximal effect;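 for activity change, negative = thiol reactive: thiol-reactive compounds lower the probe fluorescence signal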", "settings": "MSTI thiol-reactivity probe, 1 h; series mostly up to 53.8 µM; activity change, negative = thiol reactive: at the top concentration", "how_it_was_run": "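qHTS titration of compound; 4 uM MSTI, PBS pH 7.4, 2% DMSO; 1 h RT, dark; fluorescence 525/598 nm; normalized to Acetyl-MSTI and MSTI; 4-parameter Hill fit.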", "values": [
      {"smiles": "COc1ccc(S(=O)(=O)Nc2cccnc2Nc2ccc(O)cc2)cc1", "Potency": "4.23 µM (active)"},
      {"smiles": "CCC[C@H]1C[C@H](C(=O)N[C@@H]([C@@H]2O[C@@H](SC)[C@@H](O)[C@@H](O)[C@@H]2O)[C@H](C)Cl)N(C)C1", "activity change, negative = thiol reactive": "36.5% (inactive)"},
      {"smiles": "CC(C)(N)c1ccc(-c2nc3ccccc3nc2-c2ccccc2)cc1", "activity change, negative = thiol reactive": "52.8% (inactive)"},
      {"smiles": "CC(C)n1cnc2c(NCCc3ccc(O)cc3)nc(-c3csc4ccccc34)nc21", "activity change, negative = thiol reactive": "348% (inactive)"},
      {"smiles": "CC(C)c1cc(C(C)C)c(CC(=O)NS(=O)(=O)Oc2c(C(C)C)cccc2C(C)C)c(C(C)C)c1", "activity change, negative = thiol reactive": "35.1% (inactive)"}
    ]},
    {"system": "Nanoluciferase (engineered Oplophorus gracilirostris luciferase)", "test": "Primary Nanoluciferase (NLuc) qHTS assay for identification of artifact compounds. (AID 1845222);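 note: 0% = DMSO and -100% = no enzyme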", "settings": "NLuc-conditioned medium, Nano-Glo luminescence, 5 min; series mostly up to 54.1 µM; activity, negative = inhibition: at the top concentration", "how_it_was_run": "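Compounds are pinned into diluted (1:55) conditioned medium of NLuc-expressing S16 cells and held 15 min at room temperature protected from light. Nano-Glo substrate follows, and luminescence is read 5 min later.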", "values": [
      {"smiles": "COc1ccc(S(=O)(=O)Nc2cccnc2Nc2ccc(O)cc2)cc1", "activity, negative = inhibition": "-6.04% (inactive)"},
      {"smiles": "CCC[C@H]1C[C@H](C(=O)N[C@@H]([C@@H]2O[C@@H](SC)[C@@H](O)[C@@H](O)[C@@H]2O)[C@H](C)Cl)N(C)C1", "activity, negative = inhibition": "-4.55% (inactive)"},
      {"smiles": "CC(C)(N)c1ccc(-c2nc3ccccc3nc2-c2ccccc2)cc1", "activity, negative = inhibition": "3.73% (inactive)"},
      {"smiles": "C[C@H](O)[C@@H]1C(=O)N2C(C(=O)O)=C(S[C@@H]3CN[C@H](CNS(N)(=O)=O)C3)[C@@H](C)[C@@H]12", "activity, negative = inhibition": "-1.91% (inactive)"},
      {"smiles": "CC(C)n1cnc2c(NCCc3ccc(O)cc3)nc(-c3csc4ccccc34)nc21", "activity, negative = inhibition": "-5.84% (inactive)"},
      {"smiles": "CC(C)c1cc(C(C)C)c(CC(=O)NS(=O)(=O)Oc2c(C(C)C)cccc2C(C)C)c(C(C)C)c1", "activity, negative = inhibition": "-13.6% (inactive)"}
    ]},
    {"system": "not listed separately", "test": "Primary redox qHTS assay for identification of artifact compounds. (AID 1845223);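 note: 0% = DMSO and 100% = reference compound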", "settings": "Amplex Red/HRP redox cycling with DTT, fluorescence; series mostly up to 53.8 µM; redox activity (% of DA3003): at the top concentration", "how_it_was_run": "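Amplex Red (25 uM) and HRP (250 mU/mL) in HBSS, with compounds for 15 min, then 250 uM DTT for 30 min, room temperature, dark. Fluorescence 525/598 nm read; normalized to DMSO and 10 uM DA3003; Hill fit.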", "values": [
      {"smiles": "COc1ccc(S(=O)(=O)Nc2cccnc2Nc2ccc(O)cc2)cc1", "redox activity (% of DA3003)": "-8.23% (inactive)"},
      {"smiles": "CCC[C@H]1C[C@H](C(=O)N[C@@H]([C@@H]2O[C@@H](SC)[C@@H](O)[C@@H](O)[C@@H]2O)[C@H](C)Cl)N(C)C1", "redox activity (% of DA3003)": "16.3% (inactive)"},
      {"smiles": "CC(C)(N)c1ccc(-c2nc3ccccc3nc2-c2ccccc2)cc1", "redox activity (% of DA3003)": "14.8% (inactive)"},
      {"smiles": "CC(C)n1cnc2c(NCCc3ccc(O)cc3)nc(-c3csc4ccccc34)nc21", "redox activity (% of DA3003)": "-3.7% (inactive)"}
    ]}
  ]
}
